Test results: the supplement of paper PMC10338343
± gives the standard deviation.

These sequences were tested on MILI (PIWIL2) piRISC loaded with piRNA #1 (26 nt) (assay: pre-steady-state target cleavage rate (min^-1); guide: piRNA #1 5'p-UGAGGUAGUAGGUUGUAUAGUAUCCA; higher = faster piRNA-guided slicing of the target). Settings: auxiliary factor: 500 nM mouse GTSF1.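 Further: 1 nM active piRISC with 0.1 nM target library at 33 °C single turnover.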
In short: (§1)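 Three pooled Cleave-'n-Seq trials supplied the data, with k3 capped at 0.0001 min^-1. In each, […] transcribed, DNA-blocked target RNA library and 1 nM active affinity-purified piRISC with one synthetic guide reacted in HEPES–potassium acetate buffer at 33 °C for 0–8 or 0–960 min, with or without 500 nM GTSF1 partner protein. Uncleaved targets were sequenced and normalised to depth and to weakly complementary targets. A burst-and-steady-state fit provided the pre-steady-state cleavage rate.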

Row | Sequence | pre-steady-state target cleavage rate
1 | GGAGAGGAUACUAUUCAACCUACUACCUGA | 0.0595 ± 0.0098
2 | GGAGAGGAUACUAUACAACCUAUCUACCUCA | 0.128 ± 0.012
3 | GGAGACGAUACUAUACAACCUAUUACCUCA | 0.219 ± 0.021
4 | GGAGACCUUACUAUACAACCUACUACCAUCA | 0.162 ± 0.024
5 | GGAGAGGAUACUAUACAACCUAUUACCUCA | 0.174 ± 0.018
6 | GGAGAGGAUAGCUAUACAACCUACUACCUCA | 0.035 ± 0.0046
7 | GGAGACGAUACUUACAACCUACUACCUCA | 0.114 ± 0.01
8 | GGAGACCAUACUAAUACAACCUACUACCUCA | 0.124 ± 0.014
9 | GGAGAGGAUACAAUACAACCUAGUACCUCA | 0.0411 ± 0.0087
10 | GGAGACGAUACUAUACAACCUACUACGUGA | 0.0822 ± 0.021
11 | GGAGACCUAACUAUACAACCUACUACCUA | 0.0998 ± 0.021
12 | GGAGACCAUACUAUACAACCUAUUACCUCA | 0.234 ± 0.019
13 | GGAGACCUAAGUAUACAACCUACUACCUCA | 0.0701 ± 0.0097
14 | GGAGACCAUACUAUAACAACCUACUACCUCA | 0.133 ± 0.012
15 | GGAGUUGGAUACUAUACAACCUACUACCUCA | 0.184 ± 0.023
16 | GGAGACCUAACUAUACAAGCUAGUACCUCA | 0.0871 ± 0.019
17 | GGAGAGGAUACUACACAACCUACUACCUCA | 0.193 ± 0.019
18 | GGAGACCAUACUAUACAACCUACUACCUACA | 0.16 ± 0.018
19 | GGAGACCUUACUAUACAACCUACUACCUGCA | 0.167 ± 0.019
20 | GGAGACGAUACUAUACAACCUCCUACCUCA | 0.041 ± 0.0079

Row | Sequence | pre-steady-state target cleavage rate
21 | GGAGAGGAUACUAUUCAACCUACUAGCUCA | 0.063 ± 0.014
22 | GGAGACCUAUGAUAACAACCUACUACGCUCA | 0.00466 ± 0.0023
23 | GGAGAGGAUACUAUACAACCUACUACUUCA | 0.153 ± 0.015
24 | GGAGUGGAUACAAUACAACCAACUACCUCA | 0.00919 ± 0.0019
25 | GGAGACCUUUGAAUACAACCUACUACCUCA | 0.00751 ± 0.0038
26 | GGAGUGGAUAAUAUACAACCUACUACCUCA | 0.168 ± 0.011
27 | GGAGACGAUUCUAAACAACCUACUACCUCA | 0.168 ± 0.012
28 | GGAGACCUAACUAUACAACCUAUUACCUCA | 0.0965 ± 0.018
29 | GGAGAGGAAACUAUACAACCUACUACCUGA | 0.047 ± 0.014
30 | GGAGAGGAUACUAUACAACCUACUACCGUCA | 0.0203 ± 0.0064
31 | GGAGAGGAUACUAUACAUCCUACUACGUCA | 0.00995 ± 0.003
32 | GGAGACGAUACUAUACAACCAACAACCUCA | 0.00726 ± 0.0036
33 | GGAGAGCAUACUAUUCAACCUACUACCUCA | 0.217 ± 0.017
34 | GGAGUGGAUACUAUACAACCUACUCACCUCA | 0.166 ± 0.02
35 | GGAGACCUAACUGAUACAACCUACUACCUCA | 0.183 ± 0.045
36 | GGAGACGAUACUAUACUACCUACUACGUCA | 0.138 ± 0.019
37 | GGAGUGGAUAGUAUACAACCUUCUACCUCA | 0.0115 ± 0.0038
38 | GGAGACCAUACUAUACAACCUACAACCUCA | 0.189 ± 0.024
39 | GGAGAGGAUACUAGUACAACCUACUACCUCA | 0.079 ± 0.011
40 | GGAGAGGAUACUAUACAACCUACUACCAGA | 0.0384 ± 0.0076

What follows are sequences tested on EfPiwi piRISC loaded with piRNA #1 (26 nt) (assay: pre-steady-state target cleavage rate (min^-1); auxiliary factor: 500 nM Ephydatia muelleri Gtsf1; guide: piRNA #1 5'p-UGAGGUAGUAGGUUGUAUAGUAUCCA; MIWI and MILI are mouse PIWI proteins and EfPiwi is from a freshwater sponge; tags in brackets are library labels; higher = faster piRNA-guided slicing of the target). Settings: not given.
In short: as §1

Row | Sequence | pre-steady-state target cleavage rate
41 | GGAGAGGAUACUAUUCAACCUACUACCUGA | 0.00319 ± 0.0018
42 | GGAGAGGAUACUAUACAACCUAUCUACCUCA | 0.00568 ± 0.0029
43 | GGAGACGAUACUAUACAACCUAUUACCUCA | 0.0146 ± 0.0053
44 | GGAGACCUUACUAUACAACCUACUACCAUCA | 0.00369 ± 0.0024
45 | GGAGAGGAUACUAUACAACCUAUUACCUCA | 0.153 ± 0.056
46 | GGAGAGGAUAGCUAUACAACCUACUACCUCA | 0.0146 ± 0.0073
47 | GGAGACGAUACUUACAACCUACUACCUCA | 0.00671 ± 0.0036
48 | GGAGACCAUACUAAUACAACCUACUACCUCA | 0.0159 ± 0.0066
49 | GGAGAGGAUACAAUACAACCUAGUACCUCA | 0.00263 ± 0.0018
50 | GGAGACGAUACUAUACAACCUACUACGUGA | 0.00515 ± 0.0026
51 | GGAGACCUAACUAUACAACCUACUACCUA | 0.0706 ± 0.025
52 | GGAGACCAUACUAUACAACCUAUUACCUCA | 0.0186 ± 0.0067
53 | GGAGACCUAAGUAUACAACCUACUACCUCA | 0.00697 ± 0.0037
54 | GGAGACCAUACUAUAACAACCUACUACCUCA | 0.00662 ± 0.0038
55 | GGAGUUGGAUACUAUACAACCUACUACCUCA | 0.197 ± 0.056
56 | GGAGACCUAACUAUACAAGCUAGUACCUCA | 0.00423 ± 0.0037
57 | GGAGAGGAUACUACACAACCUACUACCUCA | 0.00871 ± 0.004
58 | GGAGACCAUACUAUACAACCUACUACCUACA | 0.00527 ± 0.0031
59 | GGAGACCUUACUAUACAACCUACUACCUGCA | 0.00419 ± 0.0031
60 | GGAGACGAUACUAUACAACCUCCUACCUCA | 0.00579 ± 0.0016

Row | Sequence | pre-steady-state target cleavage rate
61 | GGAGAGGAUACUAUUCAACCUACUAGCUCA | 0.00239 ± 0.0015
62 | GGAGACCUAUGAUAACAACCUACUACGCUCA | < 0.0001
63 | GGAGAGGAUACUAUACAACCUACUACUUCA | 0.121 ± 0.05
64 | GGAGUGGAUACAAUACAACCAACUACCUCA | 0.00289 ± 0.0015
65 | GGAGACCUUUGAAUACAACCUACUACCUCA | 0.00525 ± 0.0038
66 | GGAGUGGAUAAUAUACAACCUACUACCUCA | 0.0105 ± 0.0047
67 | GGAGACGAUUCUAAACAACCUACUACCUCA | 0.00926 ± 0.0045
68 | GGAGACCUAACUAUACAACCUAUUACCUCA | 0.00738 ± 0.0043
69 | GGAGAGGAAACUAUACAACCUACUACCUGA | 0.0041 ± 0.0024
70 | GGAGAGGAUACUAUACAACCUACUACCGUCA | 0.00833 ± 0.0032
71 | GGAGAGGAUACUAUACAUCCUACUACGUCA | 0.00405 ± 0.0018
72 | GGAGACGAUACUAUACAACCAACAACCUCA | 0.00278 ± 0.0019
73 | GGAGAGCAUACUAUUCAACCUACUACCUCA | 0.00555 ± 0.0041
74 | GGAGUGGAUACUAUACAACCUACUCACCUCA | 0.00247 ± 0.0014
75 | GGAGACCUAACUGAUACAACCUACUACCUCA | 0.00745 ± 0.0044
76 | GGAGACGAUACUAUACUACCUACUACGUCA | 0.00262 ± 0.0017
77 | GGAGUGGAUAGUAUACAACCUUCUACCUCA | 0.00338 ± 0.0021
78 | GGAGACCAUACUAUACAACCUACAACCUCA | 0.00489 ± 0.0019
79 | GGAGAGGAUACUAGUACAACCUACUACCUCA | 0.0114 ± 0.0064
80 | GGAGAGGAUACUAUACAACCUACUACCAGA | 0.00451 ± 0.0018
